Data: the supplement of paper PMC12632987
Over roughly 4,500 sequences, “median log2 fold change of GCK-ALFA target abundance (FLAG IP / Myc IP barcode read proportion)” has its median near 0.078; the lowest 2% begin near -0.6. The full list was thinned out, with the lowest values kept by preference.

B1: GBRAP_122_2955 (protein)
chain: SKEEEVERLVEETVEAAKKGDFAATILEALKEAAERFDAESLIRLAERLAERARELGKEAEAALAFATAAQWLLEERPELAEAADRLLELADELLDLLEE
B2: GBRAP_166_4966 (protein)
chain: MEEEIKEEFKKYLEELKEKMKKANEEEKLELLAEAAEKLREAKEAGVSRETLRELIRYLIELAKEVGLTDSQVYGALSILADLDEEEIDILEEEIAEVRA
B3: GBRAP_166_4889 (protein)
chain: STEEAIREIERLAEEAIANIAALTPEELLAVFIEMVEIVERAGATPELRAALAEAAARIVAAAVAAGRDWDEVESLALAAVGDDEELLDAVEATLAALRA
B4: GBRAP_74_6553 (protein)
chain: SAALKKEIDAAAKAGDADKLIKLARKAVKEGDIDVAVHALGQLAKLAVKKAKAGDYDELDKLIDAIVEILEKVPDEALTDETWKAIAAAIKAAIEAEKAR
B5: GBRAP_160_4776 (protein)
chain: SEKEEKLKKKIKEAKEEILESIDTLSPEETLTVAIGETGDIIMEAEELEFDNEELLDSIDEIMDELIEELEKNKNASPEEKKKIVEEKFEKLLKELEKLT
B6: GBRAP_160_4428 (protein)
chain: SEKLKKAKEKIEEIIEETVEMMKGQSAEERQVLVRVARGEIILELEELGLLTDEVDEVIDEEFDEIVEYIAENPDISDEELRELLEEAREKILKELEKVS
B7: GBRAP_14_3860 (protein)
chain: VEALVKAVERTAESTKELIAEIAPEHAEEIKAKVEELAKEIIEKIKKENLNIEEVEELVDEAAEKLGAYMREKGYLSDTEIAAFKAHLLSEFLLELEEIE
B8: GBRAP_160_4725 (protein)
chain: EEEIKEFVEEFREEFLETLELTKDESKENAKALFRGTAGEILQDAFENPFLTDEQEDVVAEILDELVEELEKNFDASLEEKKEIVEEKMEELLEKLLELS

Each binder was assayed against GABARAP, O95166 (assay: median log2 fold change of GCK-ALFA target abundance (FLAG IP / Myc IP barcode read proportion) (log2 ratio); each designed protein is fused to an ALFA-tag nanobody in HEK293 cells to bring the named protein to FLAG-tagged glucokinase (GCK); Myc marks an untargeted standard; higher = target protein stabilised (more abundant)). Conditions: target protein: 3xFLAG-MCP-GCK-ALFA reporter; HEK293 landing pad (RPLP).
GABARAP, O95166, sequence (O95166 whole entry, the tested form may be a part): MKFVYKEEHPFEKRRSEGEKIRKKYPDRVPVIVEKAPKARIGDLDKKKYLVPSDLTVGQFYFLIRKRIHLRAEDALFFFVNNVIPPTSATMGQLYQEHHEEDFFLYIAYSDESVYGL
In short: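 An ALFA-nanobody-fused binder library was recombined into HEK293 landing-pad cells and induced with 2 μg mL^−1 doxycycline. Cells were transfected with a plasmid expressing a FLAG-tagged target and a Myc-tagged standard. After 48 h, lysates underwent anti-FLAG and anti-Myc immunoprecipitation, and circular RNA barcodes were reverse transcribed, amplified and sequenced. Target abundance is the per-binder median log2 ratio of FLAG to Myc barcode read proportions. Barcodes needed ≥10^−7 proportion in both replicates, binders ≥3 barcodes per replicate, and a 10^−6 pseudocount was added; the two replicates were pooled.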
B1 was tested, and the “median log2 fold change” value was -0.119.
In the case of B2, the “median log2 fold change” value is reported as -0.12.
In the case of B3, the “median log2 fold change” value is reported as 0.108.
B4 was tested, and the “median log2 fold change” value was -0.699.
For B5, the “median log2 fold change” value was 0.018.
For B6, the “median log2 fold change” value was 0.0554.
For B7, the “median log2 fold change” value was 0.302.
For B8, the “median log2 fold change” value was 0.0697.
